From PubChem BioAssay AID588579 (National Center for Advancing Translational Sciences (NCATS), 2011)
Out of some 400,000 compounds screened, about 2,200 (0.55%) were called active. Where a call stands in place of a potency, no number is given. Another 1% or so got no clear call; they are omitted. The full list was thinned out, with actives kept by preference. Unmarked numbers belong to inactive results. Calls come from the whole dose curve; as a rule, active = well fitted inhibition curve with a large enough effect; inconclusive = small, poorly fitted or top-dose-only effect, or another doubt; inactive = no such curve, though single readings can be large or run the other way.

Target: DNA polymerase kappa (Homo sapiens) (UniProt Q9UBT6)
Assay: qHTS for Inhibitors of Polymerase Kappa
Details: purified Pol kappa, fluorescent DNA synthesis assay, 10 min; series mostly up to 107 µM
Method in brief: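 First, compounds were pin-transferred onto 10 nM Pol kappa. After 15 min at room temperature, substrate was added to 50 nM final. Fluorescence was then measured kinetically at 0 and 10 min.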
Potency is the fitted concentration of half-maximal effect.

DNA polymerase kappa (Homo sapiens), sequence (Q9UBT6 whole entry, looked up): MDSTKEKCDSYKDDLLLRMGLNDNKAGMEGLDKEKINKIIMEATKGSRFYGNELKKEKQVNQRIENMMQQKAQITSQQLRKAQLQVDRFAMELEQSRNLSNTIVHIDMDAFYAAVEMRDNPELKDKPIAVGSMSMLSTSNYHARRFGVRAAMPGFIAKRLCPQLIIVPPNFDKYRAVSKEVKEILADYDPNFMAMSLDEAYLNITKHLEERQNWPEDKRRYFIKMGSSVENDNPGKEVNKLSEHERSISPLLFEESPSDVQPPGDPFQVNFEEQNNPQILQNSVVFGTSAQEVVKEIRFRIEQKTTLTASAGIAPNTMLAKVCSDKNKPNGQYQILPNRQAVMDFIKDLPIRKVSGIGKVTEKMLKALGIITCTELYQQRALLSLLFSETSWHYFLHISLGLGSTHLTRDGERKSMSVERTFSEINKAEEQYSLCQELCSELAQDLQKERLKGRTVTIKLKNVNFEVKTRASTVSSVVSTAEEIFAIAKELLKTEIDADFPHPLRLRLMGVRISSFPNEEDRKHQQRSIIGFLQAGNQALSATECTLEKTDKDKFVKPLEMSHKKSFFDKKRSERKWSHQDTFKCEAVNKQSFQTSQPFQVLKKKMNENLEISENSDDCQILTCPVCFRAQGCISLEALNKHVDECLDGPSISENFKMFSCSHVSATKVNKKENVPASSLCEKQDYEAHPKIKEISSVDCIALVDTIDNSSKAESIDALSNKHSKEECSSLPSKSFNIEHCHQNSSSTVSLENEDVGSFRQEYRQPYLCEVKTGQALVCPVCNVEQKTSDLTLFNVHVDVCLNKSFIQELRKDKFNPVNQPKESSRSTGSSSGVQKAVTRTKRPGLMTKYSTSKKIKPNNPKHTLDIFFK

**Q.** With CC(=O)NC(=O)c1ccccc1O as the compound, how does the activity, negative = inhibition read?
**A.** Its activity, negative = inhibition is -8.55% [at 19.4 µM].

**Q.** With O=C(Nc1ccc(Cl)cc1)c1cnn2c1NC(=C1CC1)C=C2C(F)F as the compound, how does the Potency read?
**A.** Its Potency is “inactive”.

**Q.** CC(=O)OC1C([N+]2(C)CCCCC2)C[C@H]2C3CC[C@H]4C[C@H](OC(C)=O)C([N+]5(C)CCCCC5)CC4(C)C3CCC12C (stereo not given in full) was tested. Which activity, negative = inhibition did it give?
**A.** The activity, negative = inhibition was -5.47% [at 19.4 µM].

**Q.** Which Potency does the source give for CN1CCOC1c1ccc(C2OCCN2C)cc1 (stereo not given) here?
**A.** The Potency was 39.8 µM (active).

**Q.** How did the Potency turn out when COc1ccc(NC(=O)CSc2nc3ccccc3[nH]2)cc1 was run?
**A.** Its Potency is “inactive”.

**Q.** How did the Potency turn out when CN(C(=N)N)c1ccc(/C=C2\C=Cc3ccccc32)cc1 was run?
**A.** Its Potency is “inactive”.

**Q.** With Cc1ccc(N=C2NC(=O)/C(=C/C=C/c3ccco3)S2)cc1C as the compound, how does the Potency read?
**A.** Its Potency is 28.2 µM (active).

**Q.** How did the Potency turn out when CCCCCCCNc1ccc(/C=C/c2ccnc3ccccc23)cc1 was run?
**A.** The Potency was “inactive”.

**Q.** COCCNc1ncnc2ccc(-c3cccnc3)cc12 was tested. Which Potency did it give?
**A.** The Potency was “inactive”.

**Q.** For CCOC(=O)c1cc2cc(-c3c(C(=O)OCC)oc4cc(O)cc(O)c4c3=O)ccc2o1, which Potency is on record?
**A.** Its Potency is “inactive”.

**Q.** With O=C(c1cnccn1)N1CCC2(CCN(Cc3cc(C(F)(F)F)cc(C(F)(F)F)c3)CC2)CC1 as the compound, how does the Potency read?
**A.** The Potency was “inactive”.

**Q.** For Cc1ccc(-c2ncc(Cl)cc2-c2ccc(S(C)(=O)=O)cc2)cn1, which Potency is on record?
**A.** Its Potency is “inactive”.

**Q.** How did the Potency turn out when CCCCOc1ccc(C(=O)NO)cc1 was run?
**A.** The Potency was “inactive”.

**Q.** With Cc1csc[n+]1CCC1CCCCC1 as the compound, how does the Potency read?
**A.** The Potency was “inactive”.

**Q.** Which Potency does the source give for Brc1ccc(C2=NCCC(c3ccccc3)O2)cc1 (stereo not given) here?
**A.** The Potency was “inactive”.

**Q.** How did the Potency turn out when COc1ccc2c3c1OC1CC(O)C=C[C@@]31CCN(C)C2 (stereo not given in full) was run?
**A.** Its Potency is “inactive”.

**Q.** How did the Potency turn out when O=C(O)c1ccc(NN=CC2=C(N3CCOCC3)/C(=C/c3ccccc3)CC2)cc1 was run?
**A.** Its Potency is 28.2 µM (active).

**Q.** Which activity, negative = inhibition does the source give for CC(=O)/C(C)=N\O here?
**A.** The activity, negative = inhibition was -8.23% [at 19.4 µM].

**Q.** With Cc1cc(/C=N/Nc2ccc([N+](=O)[O-])cn2)c(C)n1-c1cccc(C(=O)O)c1 as the compound, how does the Potency read?
**A.** Its Potency is 70.8 µM (active).

**Q.** For Cc1ccc(-c2nnc(Nc3ccc(C(=O)N(C)C)cc3)c3ccccc23)cc1S(N)(=O)=O, which Potency is on record?
**A.** Its Potency is “inactive”.

**Q.** With CC(C)(C)C1C/C(=C/c2ccco2)C(=O)/C(=C/c2ccco2)C1 (stereo not given) as the compound, how does the Potency read?
**A.** Its Potency is “inactive”.

**Q.** O=C(CSc1nc2ccccc2c(=O)[nH]1)Nc1nc(-c2ccc(Br)cc2)cs1 was tested. Which Potency did it give?
**A.** The Potency was 20 µM (active).

**Q.** For COc1cc2nc(N3CCCN(C)CC3)nc(NC3CC3)c2cc1OC, which Potency is on record?
**A.** Its Potency is “inactive”.

**Q.** How did the Potency turn out when Cc1noc(C)c1S(=O)(=O)Nc1ccc(C(=O)O)cc1 was run?
**A.** The Potency was “inactive”.

**Q.** For O=C(O)C(O)[C@@](O)(Cc1ccc(O)cc1)C(=O)O (stereo not given in full), which Potency is on record?
**A.** Its Potency is “inactive”.

**Q.** Which Potency does the source give for N#Cc1cccc(-c2nc3cnc(N4CCNCC4)nc3n(C3CC3)c2=O)c1 here?
**A.** Its Potency is “inactive”.

**Q.** CCCN1C(=O)C(NS(=O)(=O)c2ccc(N)cc2)(C(F)(F)F)C(C(=O)OC)=C1C (stereo not given) was tested. Which Potency did it give?
**A.** Its Potency is “inactive”.

**Q.** With CC(C)c1ccc(Nc2nnc(SCC(=O)c3nnc(-c4ccccc4)o3)s2)cc1 as the compound, how does the Potency read?
**A.** Its Potency is 79.4 µM (active).

**Q.** O=C(c1csnn1)N1CCC[C@@]2(CCN(c3cccc(-c4ccccc4)c3)C2)C1 was tested. Which Potency did it give?
**A.** The Potency was “inactive”.

**Q.** How did the Potency turn out when Nc1ncnc2c1c(I)cn2[C@@H]1C[C@H](N)[C@@H](O)[C@H]1O was run?
**A.** Its Potency is “inactive”.

**Q.** How did the Potency turn out when O=C(c1ccc(Br)o1)N1CCN(CCOc2ccccc2)CC1 was run?
**A.** The Potency was “inactive”.

**Q.** COc1ccc(-c2nc3cnc(OC)nc3n(Cc3ccc(F)cc3)c2=O)cc1 was tested. Which Potency did it give?
**A.** The Potency was “inactive”.

**Q.** Which Potency does the source give for CCNc1ncc2ncc(=O)n(Cc3cccc(OC)c3)c2n1 here?
**A.** The Potency was “inactive”.

**Q.** For CC1OC(OCC2OC(Oc3c(-c4ccc(O)c(O)c4)oc4cc(O)cc(O)c4c3=O)C(O)C(O)C2O)[C@@H](O)C(O)C1O (stereo not given in full), which Potency is on record?
**A.** Its Potency is 10 µM (active).

**Q.** For CN(c1ccccc1)S(=O)(=O)c1ccc(Cl)c(C(=O)OCC(=O)N2CCOCC2)c1, which Potency is on record?
**A.** Its Potency is “inactive”.

**Q.** How did the Potency turn out when CC1CCN(C(=O)COC(=O)CCC(=O)c2cccs2)CC1 was run?
**A.** Its Potency is “inactive”.

**Q.** For CN1CCCC1CCO[C@@](C)(c1ccccc1)c1ccc(Cl)cc1 (stereo not given in full), which Potency is on record?
**A.** The Potency was “inactive”.

**Q.** CC(C)(O)c1ccccc1CC[C@H](SCC1(CC(=O)O)CC1)c1cccc(/C=C/c2ccc3ccc(Cl)cc3n2)c1 was tested. Which activity, negative = inhibition did it give?
**A.** The activity, negative = inhibition was -3.16% [at 19.4 µM].

**Q.** Which Potency does the source give for CC(C)C(NS(=O)(=O)c1ccc(-c2ccc(Br)cc2)cc1)C(=O)O (stereo not given) here?
**A.** Its Potency is “inactive”.

**Q.** For O=C(c1cc(C(F)(F)F)cc(C(F)(F)F)c1)N1CCC2(CCCN(Cc3ccncc3)C2)CC1, which Potency is on record?
**A.** The Potency was “inactive”.

**Q.** CC(C)[C@H]1CC[C@@H](C)C[C@H]1O was tested. Which activity, negative = inhibition did it give?
**A.** The activity, negative = inhibition was -5.92% [at 19.4 µM].

**Q.** For OCCNc1ncnc2oc(-c3ccco3)c(-c3ccco3)c12, which Potency is on record?
**A.** Its Potency is 11.2 µM (active).

**Q.** With C=COC(=O)N1CCN(/[N+]([O-])=N/Oc2ccc([N+](=O)[O-])cc2[N+](=O)[O-])CC1 as the compound, how does the Potency read?
**A.** The Potency was “inactive”.

**Q.** How did the Potency turn out when CCN(CC)/[N+]([O-])=N/OCOC(=O)Cc1c(C)n(C(=O)c2ccc(Cl)cc2)c2ccc(OC)cc12 was run?
**A.** Its Potency is “inactive”.

**Q.** For Cc1ccc(/C=C(\C#N)C(=O)Nc2cc(C)ccc2C)cc1, which Potency is on record?
**A.** Its Potency is “inactive”.
